The values below come from PubChem BioAssay (Tox21).

Results filed as inconclusive are left out. Unmarked numbers belong to inactive results. Calls come from the whole dose curve; as a rule, active = well fitted cell-killing curve with a large enough effect in the repeat runs (not every such curve was filed as active); inconclusive = weak or mixed curves, or effect the other way; inactive = no such curve, though single readings can be large or run the other way.
% is set by controls: 0 for no effect and ±100 for the full control effect.

A short description of this assay: qHTS assay to identify small molecule antagonists of the farnesoid-X-receptor (FXR) signaling pathway - cell viability counter screen (AID 743221). Note: nearly all actives have a fitted effect of over 50% in size. As to conditions: FXR-bla HEK293T viability, CellTiter-Glo luminescence, 16 h; series mostly up to 62.6 µM; activity change, negative = cytotoxicity: at the top concentration. The source says:
National Center for Advancing Translational Sciences [NCATS]
NIH Chemical Genomics Center [NCGC]
U.S. Environmental Protection Agency [EPA]
National Institutes of Environmental Health Sciences [NIEHS]
National Toxicology Program [NTP]
U.S. Food and Drug Administration [FDA]
The farnesoid-X-receptor (FXR), a nuclear hormone receptor, is highly expressed in liver, intestine, kidney and adrenal cortex. Natural ligands of FXR are the bile acids (Cholic acid, Chenodeoxy cholic acid etc). FXR is an important regulator of diverse metabolic pathways, including the bile acid homeostasis, lipid and glucose metabolisms. FXR regulates the expression of target genes by binding either as a monomer or as a heterodimer with the retinoid X receptor (RXR). Numerous studies have reported that FXR exerts protective function during cholestasis, diabetes, liver regeneration, and cancer. To identify compounds that inhibit FXR signaling, GeneBLAzer FXR-UAS-bla HEK 293T cell line (Invitrogen, Carlsbad, CA) containing a beta-lactamase reporter gene under the control of a UAS response element was used to screen the Tox21 10K compound library. The cytotoxicity of the Tox21 compound library against the FXR-bla cell line was tested in parallel by measuring the cell viability using CellTiter-Glo assay in the same wells.
Tox21 Assay Protocol Summary:
FXR-bla cells were dispensed at 5000 cells/5uL/well in 1536-well black wall/clear bottom plates using a Multidrop Combi (Thermo Fisher Scientific, Waltham, MA) dispenser. After the assay plates were incubated at 37 C and 5% CO2 for 5 h, 23 nL of compounds dissolved in DMSO, positive controls or DMSO only was transferred to the assay plate by a Pintool station (Kalypsys, San Diego, CA), followed by addition of 1 uL Chenodeoxycholic acid (50 uM, final concentration in the wells). The assay plates were incubated at 37C for 16 h. After 1 uL of LiveBLAzerTM B/G FRET substrate was added using a Bioraptr Flying Reagent Dispenser (FRD) workstation (Beckman Coulter, Indianapolis, IN), the plates were incubated at room temperature for 2 h, and fluorescence intensity was measured by an Envision plate reader (PerkinElmer, Shelton, CT). For cell viability readout that measures cytotoxicity, 4uL/well of CellTiter-Glo reagent was added into the assay plates using a Bioraptr FRD. After 30 min incubation at room temperature, the luminescence intensity in the plates was measured using a ViewLux plate reader (PerkinElmer).
As for `COc1cc(C=O)ccc1OC(=O)C(C)C`, the “activity change, negative = cytotoxicity” value was -0.925%.
For `CC(=O)OC(C(=O)c1ccccc1)c1ccccc1` (stereo not given), the “activity change, negative = cytotoxicity” value was 2.27% [at 81.1 µM].
Next, `CC(C)CCC(=O)CCC(C)C`: -4.1%; `CNCc1ccccc1`: -15.3%.
For `Cc1ccc2c(c1)c1c3n2CCNC3CCC1` (stereo not given), the “activity change, negative = cytotoxicity” value is -11.1%.
For `CCCCC(=O)N(C)C`, the “activity change, negative = cytotoxicity” value is 3.44%.
Turning to `COC(=O)CCC(=O)O`, the “activity change, negative = cytotoxicity” value is -23.3%.
The result for `Nc1c(NC/C=C\COc2cc(CN3CCCCC3)ccn2)c(=O)c1=O` reads 4.03% [at 29.1 µM]; that for `CCCCCC(=O)OCC`, 13.1%.
Turning to `O=C1NC2NC(=O)NC2N1` (stereo not given), the “activity change, negative = cytotoxicity” value was 0.538%.
Next, `O=C1OC(=O)c2cc(Oc3ccc4c(c3)C(=O)OC4=O)ccc21`: 4.28%; `CC1CCC(C(C)(C)S)C(=O)C1` (stereo not given): 6.06%; `O=C1OC(=O)c2ccccc21`: 6.52%.
`Cc1nc(C)nc(N2C[C@@H](C)N(c3ccnc([C@@H](C)O)n3)[C@@H](C)C2)n1`: the “activity change, negative = cytotoxicity” value is 0.591%.
Regarding `CCN(CC)C(=O)C1CN2CCc3cc(OC)c(OC)cc3C2CC1OC(C)=O` (stereo not given), the “activity change, negative = cytotoxicity” value is 0.834%.
As for `COc1cccc2sc(N)nc12`, the “activity change, negative = cytotoxicity” value is -14.5% [at 81.1 µM].
For `CCCCCC1CCCC(=O)O1` (stereo not given), the “activity change, negative = cytotoxicity” value was -18.3%.
In the case of `COc1ccc(/C=N/NC(=O)c2ccncc2)cc1OC`, the “activity change, negative = cytotoxicity” value was 6.86%.
Next, `FC(F)(F)c1ccc(Cl)cc1Cl`: -1.37%.
The result for `O=C1c2ccccc2-c2ccccc21` reads 7.04% [at 81.1 µM]; that for `O=[Si]=O`, 9.17%.
As to `CCCCCN(CCCOC)C(=O)C(CCC(=O)O)NC(=O)c1ccc(Cl)c(Cl)c1` (stereo not given), the “activity change, negative = cytotoxicity” value is -1.67%.
Regarding `Cc1ncc([N+](=O)[O-])n1CC(O)CCl` (stereo not given), the “activity change, negative = cytotoxicity” value is 5.2%.
The result for `CCNC(=O)NCCCOc1cccc(CN2CCCCC2)c1` reads 0.0702%.
On to `CCC(=O)OCCC(C)CCC=C(C)C` (stereo not given), for which the “activity change, negative = cytotoxicity” value was 9.48%.
On to `Cc1ccccc1C(=O)N1CC/C(=N\OS(=O)(=O)O)c2ccc(Cl)cc21`, for which the “activity change, negative = cytotoxicity” value is -3.45%.
Regarding `CCCCCCCCCCC`, the “activity change, negative = cytotoxicity” value is -4.76%.
For `C=C(C)[C@@H]1CC[C@@H](C)C[C@@H]1O`, the “activity change, negative = cytotoxicity” value was -9.97%.
As to `O=C1CC[C@H](C(=O)N2CCCCC2)N1`, the “activity change, negative = cytotoxicity” value is 16.5%.
As for `CC(C)CCCC(C)CC=O` (stereo not given), the “activity change, negative = cytotoxicity” value was -15.8%.
For `CCCC(C)CC` (stereo not given), the “activity change, negative = cytotoxicity” value is -5.18%.
With `C=CCOCC(O)CCl` (stereo not given), the “activity change, negative = cytotoxicity” value was 1.26%.
Next, `CC(=O)N(CC(O)CO)c1c(I)c(C(=O)NCC(O)CO)c(I)c(C(=O)NCC(O)CO)c1I` (stereo not given): 10.1%; `Oc1ccccc1Cc1ccccc1O`: -17.1%.
The result for `O=S1(=O)CCCC1` reads 2.48% [at 81.1 µM]; that for `CCC(O)C(C)(C)C` (stereo not given), 16.3% [at 81.1 µM]; that for `NC(Cc1c[nH]c2ccccc12)C(=O)O` (stereo not given), -1.03%.
On to `CCCCCCCCCOCC1CO1` (stereo not given), for which the “activity change, negative = cytotoxicity” value was 2.53% [at 81.1 µM].
The result for `C=CCOC(=O)c1ccc(C(=O)OCC=C)c(C(=O)OCC=C)c1` reads 6.46%; that for `CCCCC(CC)C(=O)OC(C)C` (stereo not given), 3.26%.
